Data reported in PubChem BioAssay (Tox21).
Where “and” joins values, the source holds several entries; their conditions need not be identical. Equal values may be shown once. Records with an inconclusive call do not appear. Calls of active or inactive are those of the source. Unless noted, calls come from the whole dose curve; as a rule, active = well fitted curve in the direction sought with a large enough effect in the repeat runs; inconclusive = weak or mixed curves; inactive = no such curve, though single readings can be large; an effect the other way counts as inactive or inconclusive.

Assays:
[1] = target: Acetylcholinesterase (Homo sapiens) (UniProt P22303); test: Acetylcholinesterase (AChE) small molecule antagonists: enzyme-based qHTS assay (AID 1347397; calls by dose curve; note: nearly all actives have a fitted effect of over 55% in size; note: potency is the fitted concentration of half-maximal effect); details: Potency: AChE enzyme activity inhibition; outcome: AChE enzyme activity inhibition
Sequence of Acetylcholinesterase (Homo sapiens) (P22303 whole entry, looked up): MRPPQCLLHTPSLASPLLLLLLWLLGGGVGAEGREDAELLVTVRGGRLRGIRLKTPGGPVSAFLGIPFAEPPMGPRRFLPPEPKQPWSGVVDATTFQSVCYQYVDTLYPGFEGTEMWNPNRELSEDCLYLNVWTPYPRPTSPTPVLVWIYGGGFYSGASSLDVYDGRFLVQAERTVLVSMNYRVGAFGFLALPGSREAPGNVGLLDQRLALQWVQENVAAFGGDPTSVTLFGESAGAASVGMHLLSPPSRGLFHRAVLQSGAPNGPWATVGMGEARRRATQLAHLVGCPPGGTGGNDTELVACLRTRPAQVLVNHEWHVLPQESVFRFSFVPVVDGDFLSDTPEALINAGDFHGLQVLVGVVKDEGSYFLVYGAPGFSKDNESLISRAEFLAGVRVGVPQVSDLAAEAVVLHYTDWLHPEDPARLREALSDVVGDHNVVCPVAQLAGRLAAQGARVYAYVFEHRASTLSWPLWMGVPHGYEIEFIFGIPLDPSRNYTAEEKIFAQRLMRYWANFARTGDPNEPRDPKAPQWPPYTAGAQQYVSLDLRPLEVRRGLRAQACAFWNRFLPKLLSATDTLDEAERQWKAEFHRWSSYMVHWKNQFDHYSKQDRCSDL
Outline: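 Recombinant human AChE (50 mU/mL) preincubated with compound 30 min at room temperature; acetylthiocholine plus DTNB then added, and thiocholine formation read colorimetrically after 10 min at room temperature. DMSO served as vehicle control.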

[2] = target: Acetylcholinesterase (Homo sapiens) (UniProt P22303); test: Acetylcholinesterase (AChE) small molecule antagonists: fluorescence cell-based qHTS assay (AID 1347398; calls by dose curve; note: nearly all actives have a fitted effect of over 50% in size; note: potency is the fitted concentration of half-maximal effect); details: Potency: AChE activity; outcome: AChE activity
Outline: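 SH-SY5Y cells (2000/well), attached overnight, incubated with compound 30 min at 37 C. Acetylthiocholine plus Thiolite Green then added for 40 min at room temperature. Thiocholine fluorescence (Ex/Em 490/520 nm) reports cellular AChE activity.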

[3] = target: Cytochrome P450 2D6 (Homo sapiens) (UniProt P10635); test: Cytochrome P450 Family 2 Subfamily D Member 6 (CYP2D6) small molecule antagonists: luciferase reporter qHTS assay (AID 1671196); note: nearly all actives have a fitted effect of over 50% in size; note: potency is the fitted concentration of half-maximal effect; for activity change, negative = inhibition: series mostly up to about 120 µM
Sequence of Cytochrome P450 2D6 (Homo sapiens) (P10635 whole entry, looked up): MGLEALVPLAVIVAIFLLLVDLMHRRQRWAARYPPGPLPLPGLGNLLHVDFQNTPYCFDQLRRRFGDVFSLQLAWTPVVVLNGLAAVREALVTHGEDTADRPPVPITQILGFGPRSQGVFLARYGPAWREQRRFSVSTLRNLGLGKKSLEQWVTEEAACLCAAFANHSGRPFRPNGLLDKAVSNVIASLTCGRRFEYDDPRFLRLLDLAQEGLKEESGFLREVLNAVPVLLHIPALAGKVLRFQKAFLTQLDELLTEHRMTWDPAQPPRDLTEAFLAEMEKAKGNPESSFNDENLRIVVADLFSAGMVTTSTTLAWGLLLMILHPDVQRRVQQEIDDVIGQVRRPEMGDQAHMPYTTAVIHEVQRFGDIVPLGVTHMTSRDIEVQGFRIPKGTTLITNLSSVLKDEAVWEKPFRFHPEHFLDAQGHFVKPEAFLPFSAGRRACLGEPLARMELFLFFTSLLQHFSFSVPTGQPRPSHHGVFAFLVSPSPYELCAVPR
Outline: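 Each well received CYP2D6 with its proluciferin substrate and chemical, sat 10 min, then got NADPH regeneration solution for 1 h at room temperature. Luminescence in RLU served as the activity measure.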

[4] = target: Cytochrome P450 2C19 (Homo sapiens) (UniProt P33261); test: Cytochrome P450 Family 2 Subfamily C Member 19 (CYP2C19) small molecule antagonists: luciferase reporter qHTS assay (AID 1671197); note: nearly all actives have a fitted effect of over 65% in size; note: potency is the fitted concentration of half-maximal effect; for activity change, negative = inhibition: series mostly up to about 120 µM
Sequence of Cytochrome P450 2C19 (Homo sapiens) (P33261 whole entry, looked up): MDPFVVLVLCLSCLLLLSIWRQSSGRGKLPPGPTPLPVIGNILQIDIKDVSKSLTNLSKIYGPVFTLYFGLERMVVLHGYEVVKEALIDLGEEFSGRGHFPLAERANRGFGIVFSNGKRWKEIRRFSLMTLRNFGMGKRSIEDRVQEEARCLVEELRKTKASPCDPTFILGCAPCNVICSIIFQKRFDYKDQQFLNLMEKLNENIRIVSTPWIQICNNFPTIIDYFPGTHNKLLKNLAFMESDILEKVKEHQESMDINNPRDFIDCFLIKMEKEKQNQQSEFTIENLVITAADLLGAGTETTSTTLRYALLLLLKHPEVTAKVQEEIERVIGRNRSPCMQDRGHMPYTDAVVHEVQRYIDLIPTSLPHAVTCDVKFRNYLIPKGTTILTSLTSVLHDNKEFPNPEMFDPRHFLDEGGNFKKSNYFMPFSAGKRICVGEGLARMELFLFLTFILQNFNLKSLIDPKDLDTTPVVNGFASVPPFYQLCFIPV
Outline: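 CYP2C19 P450-Glo, 1536-well qHTS. Cpd + enzyme/proluciferin substrate 10 min RT; + NADPH regen, 37C 1 h; stop with luciferin detection reagent, 20 min RT, luminescence (RLU). Pos ctrl ketoconazole.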

[5] = target: Cytochrome P450 2C9 (Homo sapiens) (UniProt P11712); test: Cytochrome P450 Family 2 Subfamily C Member 9 (CYP2C9) small molecule antagonists: luciferase reporter qHTS assay (AID 1671198); note: nearly all actives have a fitted effect of over 50% in size; note: potency is the fitted concentration of half-maximal effect; for activity change, negative = inhibition: series mostly up to about 120 µM
Sequence of Cytochrome P450 2C9 (Homo sapiens) (P11712 whole entry, looked up): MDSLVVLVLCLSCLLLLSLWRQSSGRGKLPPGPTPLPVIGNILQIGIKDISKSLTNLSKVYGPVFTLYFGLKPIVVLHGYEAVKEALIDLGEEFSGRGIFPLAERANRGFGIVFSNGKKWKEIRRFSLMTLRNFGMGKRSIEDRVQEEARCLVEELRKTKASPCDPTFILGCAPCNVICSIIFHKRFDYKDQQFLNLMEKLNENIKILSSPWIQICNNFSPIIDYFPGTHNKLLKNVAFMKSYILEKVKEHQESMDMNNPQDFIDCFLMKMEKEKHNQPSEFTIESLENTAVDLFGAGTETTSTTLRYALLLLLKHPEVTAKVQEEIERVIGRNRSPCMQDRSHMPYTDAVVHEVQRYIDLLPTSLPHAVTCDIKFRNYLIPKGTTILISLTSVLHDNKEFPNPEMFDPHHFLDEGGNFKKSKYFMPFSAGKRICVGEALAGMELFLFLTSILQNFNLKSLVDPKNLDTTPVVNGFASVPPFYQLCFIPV
Outline: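 P450-Glo proluciferin substrate with CYP2C9 enzyme; 10 min RT preincubation, then NADPH regeneration 1 h at 37C; luciferin detection reagent 20 min RT, luminescence in relative luminescence units.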

[6] = target: Voltage-gated inwardly rectifying potassium channel KCNH2 (Homo sapiens) (UniProt Q12809); test: Human Ether-a-go-go-Related Gene (hERG) channel small molecule antagonists: fluorescence cell-based qHTS assay (AID 1671200);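 note: hERG-expressing U2OS cells given a thallium stimulus after FluxOR II dye loading; series mostly up to about 77 µM; nearly all actives have a fitted effect of over 50% in size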
Sequence of Voltage-gated inwardly rectifying potassium channel KCNH2 (Homo sapiens) (Q12809 whole entry, looked up): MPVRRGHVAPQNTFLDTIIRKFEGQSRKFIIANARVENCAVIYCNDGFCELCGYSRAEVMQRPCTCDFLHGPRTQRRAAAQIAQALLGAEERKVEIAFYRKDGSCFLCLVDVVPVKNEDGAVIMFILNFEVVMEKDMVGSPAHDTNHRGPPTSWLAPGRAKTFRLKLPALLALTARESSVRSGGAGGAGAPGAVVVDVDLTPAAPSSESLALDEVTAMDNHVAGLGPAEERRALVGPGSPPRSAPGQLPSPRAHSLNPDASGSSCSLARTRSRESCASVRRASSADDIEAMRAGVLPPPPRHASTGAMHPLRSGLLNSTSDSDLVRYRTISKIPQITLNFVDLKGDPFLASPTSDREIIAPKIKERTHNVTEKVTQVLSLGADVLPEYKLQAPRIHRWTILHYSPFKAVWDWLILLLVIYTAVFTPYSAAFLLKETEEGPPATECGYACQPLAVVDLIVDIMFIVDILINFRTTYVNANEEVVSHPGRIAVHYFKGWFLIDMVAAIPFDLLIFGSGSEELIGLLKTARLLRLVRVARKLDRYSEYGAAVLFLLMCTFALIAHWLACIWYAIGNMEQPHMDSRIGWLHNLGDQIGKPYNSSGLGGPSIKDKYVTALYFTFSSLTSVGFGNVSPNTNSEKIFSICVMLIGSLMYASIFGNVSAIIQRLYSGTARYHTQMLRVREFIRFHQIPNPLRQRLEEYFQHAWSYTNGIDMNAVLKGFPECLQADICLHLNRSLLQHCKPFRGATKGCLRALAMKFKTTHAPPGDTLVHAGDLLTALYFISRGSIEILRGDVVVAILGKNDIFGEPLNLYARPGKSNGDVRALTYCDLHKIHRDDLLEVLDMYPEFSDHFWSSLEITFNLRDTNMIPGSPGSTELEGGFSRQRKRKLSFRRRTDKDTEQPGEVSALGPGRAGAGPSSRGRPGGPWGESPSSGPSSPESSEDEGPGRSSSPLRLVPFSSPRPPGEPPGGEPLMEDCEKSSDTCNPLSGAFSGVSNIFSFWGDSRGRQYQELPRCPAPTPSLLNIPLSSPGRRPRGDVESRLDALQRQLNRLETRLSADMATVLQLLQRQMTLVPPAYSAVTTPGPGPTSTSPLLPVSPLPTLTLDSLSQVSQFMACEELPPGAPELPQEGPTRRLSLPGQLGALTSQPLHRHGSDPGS
Outline: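 hERG-U2OS cells plated overnight at 37 C, loaded with FluxOR II dye 1 h at RT in dark; after 10 min, thallium stimulus added. Fluorescence (480/540 nm) read kinetically for 2 min at 1 s intervals.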

[7] = target: Cytochrome P450 3A4 (Homo sapiens) (UniProt P08684); test: Cytochrome P450 Family 3 Subfamily A Member 4 (CYP3A4) small molecule antagonists: luciferase reporter qHTS assay (AID 1671201); note: nearly all actives have a fitted effect of over 50% in size; note: potency is the fitted concentration of half-maximal effect; for activity change, negative = inhibition: series mostly up to about 120 µM
Sequence of Cytochrome P450 3A4 (Homo sapiens) (P08684 whole entry, looked up): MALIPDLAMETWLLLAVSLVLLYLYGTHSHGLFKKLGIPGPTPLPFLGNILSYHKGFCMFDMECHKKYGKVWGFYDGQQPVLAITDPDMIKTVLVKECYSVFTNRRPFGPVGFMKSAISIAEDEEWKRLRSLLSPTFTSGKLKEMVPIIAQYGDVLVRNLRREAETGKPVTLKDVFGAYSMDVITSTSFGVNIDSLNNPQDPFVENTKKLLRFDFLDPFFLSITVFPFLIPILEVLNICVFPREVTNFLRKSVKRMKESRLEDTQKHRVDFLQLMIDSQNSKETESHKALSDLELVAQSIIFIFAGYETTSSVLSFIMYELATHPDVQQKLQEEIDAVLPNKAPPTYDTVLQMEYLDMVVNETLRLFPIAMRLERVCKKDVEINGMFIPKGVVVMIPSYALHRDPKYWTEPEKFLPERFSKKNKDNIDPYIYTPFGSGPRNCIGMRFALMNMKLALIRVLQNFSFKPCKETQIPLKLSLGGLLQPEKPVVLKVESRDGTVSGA
Outline: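 P450-Glo CYP3A4 luminescent assay: compounds preincubated 10 min at room temperature with enzyme and proluciferin substrate, NADPH regeneration added, 1 h room-temperature reaction, stopped with luciferin detection reagent; luminescence read after 20 min. Ketoconazole positive control.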

[8] = target: Cytochrome P450 1A2 (Homo sapiens) (UniProt P05177); test: Cytochrome P450 Family 1 Subfamily A Member 2 (CYP1A2) small molecule antagonists: luciferase reporter qHTS assay (AID 1671199); note: nearly all actives have a fitted effect of over 50% in size; note: potency is the fitted concentration of half-maximal effect; for activity change, negative = inhibition: series mostly up to about 120 µM
Sequence of Cytochrome P450 1A2 (Homo sapiens) (P05177 whole entry, looked up): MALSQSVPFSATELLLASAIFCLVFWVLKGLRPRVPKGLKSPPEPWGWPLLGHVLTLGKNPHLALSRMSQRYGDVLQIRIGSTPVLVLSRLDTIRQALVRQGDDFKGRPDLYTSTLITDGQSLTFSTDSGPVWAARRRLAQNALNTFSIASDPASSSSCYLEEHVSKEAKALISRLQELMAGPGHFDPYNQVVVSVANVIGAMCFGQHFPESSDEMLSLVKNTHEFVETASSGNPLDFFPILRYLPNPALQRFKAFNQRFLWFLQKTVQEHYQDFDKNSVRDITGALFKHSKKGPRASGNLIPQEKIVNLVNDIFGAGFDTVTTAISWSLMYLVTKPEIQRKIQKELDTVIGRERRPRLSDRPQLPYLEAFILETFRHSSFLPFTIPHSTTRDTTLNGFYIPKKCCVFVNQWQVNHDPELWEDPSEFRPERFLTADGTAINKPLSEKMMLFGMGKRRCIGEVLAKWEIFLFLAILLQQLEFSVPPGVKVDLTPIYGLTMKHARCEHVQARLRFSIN
Outline: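 Enzymatic CYP1A2 assay, human, luminescent: 10 min compound–enzyme–substrate preincubation, 1 h NADPH-dependent turnover, 20 min detection step, room temperature throughout. Reduced light indicates lower CYP1A2 activity.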

[9] = target: Acetylcholinesterase (Homo sapiens) (UniProt P22303); test: Acetylcholinesterase (AChE) small molecule antagonists: enzyme-based qHTS assay with human liver microsomes (AID 1347399; calls by dose curve; note: nearly all actives have a fitted effect of over 60% in size); details: Potency: qHTS inhibition; outcome: qHTS inhibition
Outline: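 Recombinant human AChE (50 mU/mL in the enzyme mix) and human liver microsomes (0.25 mg/mL final) were preincubated with compound and NADPH (0.25 mg/mL final) for 30 min at 37 C. Acetylthiocholine/DTNB was then added; thiocholine was read colorimetrically after 10 min at room temperature.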
% is set by controls: 0 for no effect and ±100 for the full control effect.

O=C(O)C(F)(F)C(F)(F)C(F)(F)C(F)(F)C(F)(F)C(F)(F)F
active: Potency [5] 6.33 µM
inactive: Potency [1] | Potency [2] | Potency [3] | Potency [4] | Potency [6] | Potency [7]

C/C(=N\NC(=O)Nc1cc(F)cc(F)c1)c1ncccc1C(=O)O
inactive: Potency [1] | Potency [2] | Potency [3] | Potency [6] | Potency [7]
active: Potency [5] 10 µM and 12.6 µM

CCOC(=O)C(SP(=S)(OC)OC)c1ccccc1 (centres undefined)
active: Potency [1] 71 µM | Potency [2] 22.4 µM | Potency [3] 44.8 µM | Potency [4] 0.283 µM | Potency [5] 1.26 µM | Potency [8] 3.17 µM | Potency [7] 2.83 µM

CC(C)C(C)(N)C#N (centres undefined)
inactive: Potency [1] | Potency [2] | Potency [3] | Potency [4] | Potency [5] | Potency [6] | Potency [7]

CCN1CCCC1CNC(=O)C(O)(c1ccccc1)c1ccccc1 (centres undefined)
inactive: Potency [1] | Potency [2] | Potency [4] | Potency [5]
active: Potency [3] 4.9 µM | Potency [7] 4.9 µM

OCC(Cl)CCl (centres undefined)
inactive: Potency [1] | Potency [2] | Potency [3] | Potency [6] | Potency [7]
active: Potency [4] 70.1 µM | Potency [8] 39.4 µM

CC(=O)OCC1=C(C(=O)O)N2C(=O)[C@@H](N)[C@H]2SC1
inactive: activity change, negative = inhibition [1] -2.73% [at 23.6 µM] | activity change, negative = inhibition [2] -12.7% [at 23.8 µM] | activity change, negative = inhibition [9] -11.4% [at 23.6 µM] | activity change, negative = inhibition [6] 0.177% [at 15.8 µM] | activity change, negative = inhibition [7] -8.01% [at 23.6 µM]
active: Potency [8] 12 µM

CC1N=C(N)OC1c1ccccc1 (centres undefined)
active: Potency [3] 9.81 µM
inactive: Potency [1] | Potency [2] | Potency [5] | Potency [8] | Potency [6] | Potency [7]

[O-][Br+2]([O-])O
inactive: Potency [1] | Potency [2] | Potency [3] | Potency [4] | Potency [5] | Potency [8] | Potency [6] | Potency [7]

CCSC(=O)Cl
inactive: Potency [1] | Potency [2] | Potency [4] | Potency [5] | Potency [8] | Potency [6] | Potency [7]

C[C@H]1CCCC(=O)CCC/C=C/c2cc(O)cc(O)c2C(=O)O1
inactive: Potency [1] | Potency [2] | Potency [6]
active: Potency [3] 54.3 µM | Potency [4] 17.2 µM and 29.2 µM | Potency [5] 4.84 µM and 7.34 µM | Potency [8] 21.6 µM and 13.1 µM | Potency [7] 122 nM and 184 nM

C/C=C/CC#N
active: Potency [8] 36.4 µM
inactive: Potency [1] | Potency [2] | Potency [3] | Potency [4] | Potency [5] | Potency [6] | Potency [7]

C=C1C[C@@H]2[C@H](CC[C@]3(C)C(=O)CC[C@@H]23)[C@@]2(C)C=CC(=O)C=C12
inactive: Potency [1] | Potency [2] | Potency [9] | Potency [6] | Potency [7]

COc1cccc(C=O)c1
inactive: Potency [1] | Potency [2] | Potency [3] | Potency [4] | Potency [5] | Potency [6] | Potency [7]

CCC1(CC)C(=O)C=CNC1=O
inactive: Potency [1] | Potency [2] | Potency [9] | Potency [6] | Potency [7]
active: Potency [8] 15.5 µM

Nc1c(Cl)c(F)nc(OCC(=O)O)c1Cl
inactive: Potency [1] | Potency [2] | Potency [3] | Potency [5] | Potency [6] | Potency [7]

O=C(CCl)NCO
inactive: Potency [1] | Potency [2] | Potency [3] | Potency [4] | Potency [5] | Potency [8] | Potency [6] | Potency [7]

CCNc1nc(NCC)nc(SC)n1
inactive: Potency [1] | Potency [2] | Potency [3] | Potency [5] | Potency [6] | Potency [7]
active: Potency [8] 10 µM

CCOC1Oc2ccc(OS(C)(=O)=O)cc2C1(C)C (centres undefined)
active: Potency [3] 35.3 µM | Potency [5] 22.3 µM | Potency [8] 35.3 µM
inactive: Potency [1] | Potency [2] | Potency [6] | Potency [7]

CCCCCCCC(=O)Cl
active: Potency [4] 40.3 µM
inactive: Potency [1] | Potency [2] | Potency [3] | Potency [8] | Potency [6] | Potency [7]

CCOC(=O)CCl
inactive: Potency [1] | Potency [2] | Potency [3] | Potency [5] | Potency [8] | Potency [6] | Potency [7]
